Results on 31 compounds are retold here after PubChem BioAssay (EPA / NIEHS).

By AC50 is commonly meant the concentration at which the activity in the assay is half-maximal.

Inconclusive results are not listed. Activity calls are given as the source filed them. Rule for the calls: active = hit-call score of the fitted dose curve at least 0.9, where 1 is the maximum; inconclusive = response in the unintended direction; inactive = score below 0.9.

Read-out in this assay: alkyl and aryl transferase (GSTA2), GSTA2 (gene 2939)
Nature of the assay: CLD_GSTA2_48hr: CellzDirect (CLD) Gene Expression Assay for alkyl and aryl transferase (GSTA2) at 48 hours (AID 2283708).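 Note: active means mRNA induction above DMSO vehicle baseline.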 As to the method: CLD_48hr is a cell-based, multiplexed-readout assay that uses hepatocyte, a human liver primary cell, with measurements taken at 48 hours after chemical dosing in a 96-well plate.CLD_GSTA2_48hr is one of 16 assay component(s) measured or calculated from the CLD_48hr assay. It is designed to make measurements of mRNA induction, a form of inducible reporter, as detected with chemiluminescence signals by Quantitative Nuclease Protection Assay (qNPA) technology.Data from the assay component CLD_GSTA2_48hr was analyzed at the endpoint, CLD_GSTA2_48hr, in the positive analysis fitting direction relative to DMSO as the negative control and baseline of activity. Using a type of inducible reporter, gain-of-signal activity can be used to understand changes in the reporter gene as they relate to the gene GSTA2. Furthermore, this assay endpoint can be referred to as a primary readout. To generalize the intended target to other relatable targets, this assay endpoint is annotated to the transferase intended target family, where subfamily is alkyl and aryl transferase.
Human hepatocyte cultures were treated daily for two consecutive days with fresh dosing solutions containing appropriate concentrations of the 320 ToxCast chemicals (chemical identities were blinded to CellzDirect and other ToxCast collaborators), vehicle control (0.2% DMSO), and positive control inducers as summarized in Table 1. […] These replicate data, coupled with internal replicates designed within the blinded ToxCast chemical library, provided additional data to evaluate interindividual differences between hepatocyte preparations and their potential impact on chemical profiles.Cell morphology and integrity were evaluated using phase-contrast microscopy as an indicator of hepatocyte cell health (Tyson & Green, 1987). Cultures for each treatment group (i.e., media, vehicle [0.2% DMSO], positive control inducers [multiple concentrations], and the ToxCast chemicals [multiple concentrations]) were observed and cell morphology was assessed relative to vehicle control cultures at each harvest time point (0, 6, 24, or 48 h). […] Images were evaluated at the conclusion of the study to assess changes in cell integrity and account for the effects of chemical exposure on uncharacteristic changes in concentration-dependent gene expression profiles. The results from these determinations of apparent cytotoxicity were annotated (yes/no) alongside the corresponding qNPA data for reference.At the conclusion of each treatment period, hepatocyte cultures (96-well) were washed with 1 volume of HBSS, lysed by addition of 25 ul ArrayPlate lysis buffer (HTG, Tucson, AZ), and 70 ul/well of Denaturation Oil, denatured by incubation at 95C for 10 min, and frozen at approximately -70C until analysis by nuclease protection assay (qNPA) (Roberts et al., 2007). For qNPA analysis, cell lysates were thawed at 50C for approximately 30 min, qNPA probes were added, and samples were incubated at 95C for 10 min to begin the detection process by denaturing the target RNA, dissociating the duplexes and secondary structure hybridization. At the conclusion of the hybridization period, S1 nuclease reagent was added to each sample to digest all nonprotected nucleotides at 50C for 60-90 min. At the conclusion of the S1 nuclease digestions, all reactions were stopped by transfer of all the samples to fresh plates containing stop solution and incubated at 95C for 15 min to deactivate the enzyme, dissociate the mRNA/ DNA probe heterodimers, and hydrolyze the resulting single stranded mRNA, leaving a stoichiometric amount of single-stranded DNA nuclease protection probe, unmodified in sequence, as the only intact oligonucleotide left in the sample. Neutralization solution was subsequently applied to cooled (room temperature) plates, and samples were transferred to ArrayPlates for overnight incubations at 50Cto allow probes to be captured onto programmed locations on the ArrayPlates. […]
For the compound `C#CCOC(=O)[C@@H](C)Oc1ccc(Oc2ncc(Cl)cc2F)cc1`, the call was inactive.

As for `N#CSCSc1nc2ccccc2s1`, the result was inactive.

Turning to `COc1nc(C)nc(NC(=O)NS(=O)(=O)c2ccccc2OCCCl)n1`, the outcome was inactive.

For `CC(C)(c1ccc(O)cc1)c1ccc(O)cc1`, the compound was classed as inactive.

Consider `CCOC(=O)[C@H](C)Oc1ccc(Oc2nc3ccc(Cl)cc3o2)cc1`, for which the compound was called inactive.

In the case of `CCC(C)OC(=O)N1CCCCC1CCO` (stereo unspecified), the compound was called inactive.

Take `COCCO`: the outcome was inactive.

On to `COC(=O)c1ccc(CNS(C)(=O)=O)cc1S(=O)(=O)NC(=O)Nc1nc(OC)cc(OC)n1`, for which the result was inactive.

As for `CSC(=O)c1cccc2nnsc12`, the result was inactive.

Consider `C=CCOC(Cn1ccnc1)c1ccc(Cl)cc1Cl` (stereo unspecified), for which the AC50 was 36.7 µM (active).

Turning to `CCCN(CCC)C(=O)SCC`, the result was inactive.

Regarding `CC(C)(C)[C@@H](O)[C@@H](Cc1ccc(Cl)cc1)n1cncn1`, the compound was called inactive.

Regarding `CCOC(=O)NCCOc1ccc(Oc2ccccc2)cc1`, the result was inactive.

With `CCCOC(=O)NCCCN(C)C`, the outcome was inactive.

Regarding `Cc1nn(C)c(Oc2ccccc2)c1C=NOCc1ccc(C(=O)OC(C)(C)C)cc1`, the compound was classed as inactive.

`CCCCCCC(C)OC(=O)COc1nc(F)c(Cl)c(N)c1Cl` (stereo unspecified): the compound was classed as inactive.

In the case of `COc1c(Cl)ccc(Cl)c1C(=O)O`, the call was inactive.

Turning to `O=C(Nc1ccc([N+](=O)[O-])cc1Cl)c1cc(Cl)ccc1O`, the compound was called inactive.

`CCCCC(CC)COC(=O)c1ccccc1C(=O)O` (stereo unspecified): the compound was classed as inactive.

As to `COC(=O)c1c(Cl)nn(C)c1S(=O)(=O)NC(=O)Nc1nc(OC)cc(OC)n1`, the call was inactive.

For `Oc1ccc(C(c2ccc(O)cc2)C(Cl)(Cl)Cl)cc1`, the compound was classed as inactive.

For the compound `CCCCOC(=O)[C@@H](C)Oc1ccc(Oc2ccc(C(F)(F)F)cn2)cc1`, the outcome was inactive.

For the compound `c1ccc(Nc2ccccc2)cc1`, the call was inactive.

Consider `CCCCCOC(=O)COc1cc(N2C(=O)C3=C(CCCC3)C2=O)c(F)cc1Cl`, for which the compound was classed as inactive.

With `CCCN(CCC)c1c([N+](=O)[O-])cc(C(F)(F)F)c(N)c1[N+](=O)[O-]`, the compound was called inactive.

As for `CCOC(=O)COc1cc(-n2ncc(C(F)(F)F)c(C)c2=O)c(F)cc1Cl`, the result was inactive.

For `CC1(C)C(C=C(Cl)Cl)C1C(=O)OCc1cccc(Oc2ccccc2)c1` (stereo unspecified), the compound was called inactive.

With `CCOC(=O)C(C)Oc1ccc(Oc2nc3ccc(Cl)cc3o2)cc1` (stereo unspecified), the result was inactive.

Consider `CCNc1nc(N)nc(Cl)n1`, for which the result was inactive.

On to `CCSC(=O)N(CC(C)C)CC(C)C`, for which the result was inactive.

In the case of `CCCCC(CC)CN1C(=O)C2C3C=CC(C3)C2C1=O` (stereo unspecified), the result was inactive.
